This is a sample that favours compounds with a hit; in the whole collection about 3.6% have one here.
esBAF inh = SWI/SNF esBAF complex inhibition. mouse ES cells, Bmi1-luciferase knock-in reporter, 24 h; 100% = twice the neutral-well signal. reporter increase, % at 12.5 µM. actives 2% (n = 350,000). AID 602393; in the data active means activation above about 40%; inconclusive means no clear call, values can overlap the other calls;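 further: 0% = median of the plate's neutral control wells and 100% = double that signal; a rise in the Bmi1 reporter signal indicates esBAF inhibition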
MITF act = activators of MITF-driven TRPM1 promoter activity in SK-MEL-5 cells; SK-MEL-5 TRPM1-promoter luciferase, 24 h; % of positive control, neutral wells = 0; activation, % at 12.5 µM; actives 0.75% (n = 300,000);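 active means mean activation of at least 80% with every replicate also reaching 80%; inconclusive means mean reaches 80% but some replicate falls short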;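 further: 0% = neutral control wells and 100% = parthenolide positive control wells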
PHOSPHO1 inh = PHOSPHO1 (human) inhibition; actives 1.1% (n = 290,000); Q8TCT1; AID 1565; recombinant PHOSPHO1, absorbance phosphatase assay; inhibition, % at 13.3 µM; in the data active means inhibition above about 60%
Target sequence (Q8TCT1 whole entry, looked up): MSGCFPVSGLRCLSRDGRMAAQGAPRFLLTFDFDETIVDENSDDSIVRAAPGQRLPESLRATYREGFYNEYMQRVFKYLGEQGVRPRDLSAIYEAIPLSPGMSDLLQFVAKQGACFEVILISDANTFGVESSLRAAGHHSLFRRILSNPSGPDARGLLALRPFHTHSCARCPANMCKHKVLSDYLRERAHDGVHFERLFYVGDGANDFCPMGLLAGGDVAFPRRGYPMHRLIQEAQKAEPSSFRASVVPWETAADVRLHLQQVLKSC
A3G deaminase = inhibitors of human APOBEC3G DNA deaminase; Q9HC16; recombinant A3G, ssDNA deamination FAM/TAMRA fluorescence; inhibition, % at 20 µM; actives 0.28% (n = 330,000);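 active means inhibition of at least 40% at 20 µM, with no more than 30% in the related APOBEC3A deaminase screen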;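 further: plate controls were DMSO wells with A3G for no effect and wells lacking A3G enzyme for full effect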
Wnt act = activators of Wnt/beta-catenin signaling; Wnt/beta-catenin reporter cell assay, activator, plate reader; activation, % at 9.35 µM; actives 1.2% (n = 300,000); AID 743398; in the data active means activation above about 30%, passing the limit was not always enough; inconclusive means no clear call, values can overlap the other calls;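 further: 0% = neutral control wells and 100% = positive control wells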
A3A deaminase = blocks human APOBEC3A ssDNA deamination; P31941; recombinant A3A, FAM/TAMRA ssDNA deamination fluorescence; inhibition, % at 20 µM; actives 0.41% (n = 330,000);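 active means at least 40% inhibition at 20 µM here, with at most 30% in a related deaminase screen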;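 further: plate controls were A3A with DMSO for no effect and wells lacking A3A enzyme for full effect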
Target sequence (P31941 whole entry, looked up): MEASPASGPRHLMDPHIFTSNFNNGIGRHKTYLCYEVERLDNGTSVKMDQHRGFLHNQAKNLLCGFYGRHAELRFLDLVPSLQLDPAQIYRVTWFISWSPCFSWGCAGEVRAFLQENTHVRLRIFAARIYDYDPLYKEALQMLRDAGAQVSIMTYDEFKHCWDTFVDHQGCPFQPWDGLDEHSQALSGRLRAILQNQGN
An asterisk follows results filed as active; ? = inconclusive; . = no result given.

SMILES | esBAF inh | MITF act | PHOSPHO1 inh | A3G deaminase | Wnt act | A3A deaminase
C[C@@H]1CCCCO[C@@H](CN(C)C(=O)c2ccncc2)[C@H](C)CN([C@H](C)CO)C(=O)c2cc(NS(=O)(=O)c3cn(C)cn3)ccc2O1 | 0 | . | . | . | . | .
O=C(CN(c1ccccc1)S(=O)(=O)c1ccccc1)NCCSCc1ccco1 | 4 | -7 | 72* | 8 | . | 12
C[C@@H]1CCCCO[C@H](CN(C)C(=O)Cc2ccccc2)[C@@H](C)CN([C@H](C)CO)C(=O)c2cc(NC(=O)Nc3ccc(F)cc3)ccc2O1 | 0 | . | . | . | . | .
Cc1cc(NC(=O)CSc2nc3cc(Cl)ccc3s2)no1 | -8 | -14 | -6 | -4 | -11 | 0
Cc1ccc(-c2n[nH]c(=S)n2/N=C/c2ccc(C)o2)cc1 | . | -4 | 32 | 23 | . | -4
CCOC(=O)c1cnc2c(-c3ccc(Cl)cc3)c(C)nn2c1N | 4 | 19 | -14 | -5 | . | -16
Cc1noc(C)c1NC(=O)N[C@H]1C=C[C@@H](CC(=O)N2CCCCC2)O[C@@H]1CO | -3 | . | . | . | . | .
Cc1ccc(C(CC(=O)c2ccco2)SCCO)cc1 (stereo not given) | 36 | 24 | 44 | 0 | 37* | -1
Oc1cc(Nc2ccccc2)cc2cccnc12 | 10 | -57 | . | -9 | 80* | -2
CCOCCCNc1nc(C)nc2c1nnn2Cc1c(F)cccc1Cl | . | -6 | 65* | -7 | -6 | -4
COc1cccc(-c2cnc3c(c2)C(=O)N([C@H](C)CO)C[C@H](C)[C@@H](CN(C)C(C)=O)O3)c1 | -1 | . | . | . | . | .
Cc1noc(C)c1S(=O)(=O)Nc1ccc2c(c1)C(=O)N([C@H](C)CO)C[C@H](C)[C@@H](CN(C)S(=O)(=O)c1ccccc1)OCCCC[C@@H](C)O2 | -7 | . | . | . | . | .
O=C(NNC(=S)Nc1ccccc1C(F)(F)F)c1ccc(Br)o1 | . | 0 | 10 | -7 | -1 | -3
Cc1cc(C(=O)CSc2n[nH]c(N)n2)c(C)n1-c1cc(F)ccc1F | 51* | 36 | -16 | -5 | 14 | -3
CCCCC(=O)Nc1nc2c(OC)ccc(OC)c2s1 | -14 | . | 0 | 6 | 0 | 3
O=C(Nc1cccnc1)c1cc(-c2ccc(Cl)cc2Cl)on1 | -1 | 12 | 0 | -3 | 43* | 2
Cc1ccc(-c2onc3ccc(C(=O)O)cc23)cc1 | 50* | . | . | -4 | 4 | -3
COc1ccccc1-c1nnc(SCC(=O)N2CCOCC2)n1-c1ccccc1 | -10 | 1 | 30 | -5 | -6 | 1
CCOc1ccc(-c2cn(-c3ccc(OC)cc3)c(SC)n2)cc1 | 65* | ? | -31 | 5 | . | -1
Cc1oc(-c2cccc(F)c2)nc1CN1CCCN(C(=O)c2ccco2)CC1 | 3 | 1 | 37 | -8 | 5 | -6
COC(=O)c1ccc(-n2c(C)cc(C(=O)CSc3cccc[n+]3[O-])c2C)cc1 | . | 7 | 36 | -7 | 1 | -7
C=C(C)c1cccc(C(C)(C)NC(=O)NCc2ccncc2)c1 | . | 1 | 66* | -6 | 1 | -1
Cn1c(SCc2c(Cl)cccc2Cl)nnc1-c1cccs1 | 48* | 36 | 41 | -5 | . | -3
CCOc1ccccc1-c1nc(-c2ccncc2)no1 | 35 | 25 | 5 | -4 | . | -3
O=C(Nc1ccccc1)c1cnc2ccccc2n1 | . | 39 | 1 | 0 | ? | 1
SMILES | esBAF inh | MITF act | PHOSPHO1 inh | A3G deaminase | Wnt act | A3A deaminase
COc1ccccc1OCC(=O)Nc1ncc(C)s1 | 9 | 80 | . | -10 | 36* | 0
COc1ccc(C(=O)CSc2ncn[nH]2)cc1OC | 1 | -1 | 77* | -5 | . | -4
Cn1ncc(C(N)=O)c1NC(=S)NC(=O)c1ccc(Br)o1 | . | -15 | 80* | -1 | -2 | -1
CN1C(=O)c2cc(NC(=O)c3ccc(C(F)(F)F)cc3)ccc2OC[C@H]2O[C@H](CC(=O)O)CC[C@@H]21 | 2 | . | . | . | . | .
c1ccc(-c2noc(-c3cccc4ccccc34)n2)nc1 | -47 | -6 | 19 | -3 | . | 1
Cc1cc(O)c(NC(=O)c2cccc([N+](=O)[O-])c2)cc1C | 39 | 7 | 20 | 1 | 30* | 4
COc1ccc(NC(=O)Nc2ccc3c(c2)C(=O)N([C@H](C)CO)C[C@@H](C)[C@H](CN(C)C(=O)Nc2c(C)noc2C)O3)cc1 | 4 | . | . | . | . | .
Cc1cccc(/C=C/c2nc3ccccc3c(=O)[nH]2)c1 | . | 31 | 29 | -7 | 24 | -4
O=C(Nc1ccc2c(c1)[C@H]1C[C@H](CC(=O)N3CCCCC3)O[C@@H](CO)[C@H]1O2)c1cccnc1 | -4 | . | . | . | . | .
COc1ccccc1S(=O)(=O)N(C)C[C@@H]1Oc2cc(C#CCC(C)C)ccc2S(=O)(=O)N([C@@H](C)CO)C[C@@H]1C | 1 | . | . | . | . | .
CC1CCCC(NC(=O)c2cccs2)C1C (stereo not given) | 43* | 20 | . | -8 | 3 | -5
C/C=C/c1ccc([C@@H]2[C@H](CO)N(S(C)(=O)=O)[C@H]2CN(CC)C(C)=O)cc1 | 5 | . | . | . | . | .
CC(C)(C)C(=O)c1cnc(Nc2ccccc2Cl)s1 | ? | 144* | -17 | -3 | . | -2
O=C(COc1ccc2c(c1)OCO2)Nc1ccc(Cl)cn1 | 46* | 84* | 6 | 1 | 18 | 2
CC(C)=CC(=O)OCc1cc([N+](=O)[O-])cc2c1OCOC2 | . | 48 | 28 | -6 | 41* | -8
CO[C@@H]1CN(C)C(=O)c2cc(NC(=O)c3nc4ccccc4s3)ccc2OC[C@@H](C)N(Cc2cccnc2)C[C@H]1C | 51* | . | . | . | . | .
CC(=O)Nc1ccc(NC(=O)/C(Cl)=C/c2ccccc2)cc1 | 53* | 111* | 4 | -9 | -1 | -6
CC(=O)c1cc2cc(O)ccc2o1 | . | 10 | 89* | 6 | 4 | 27
CO[C@@H](CN(C)Cc1ccc(-c2ccccn2)cc1)[C@@H](C)CN(C(=O)Nc1ccc(F)cc1)[C@H](C)CO | -2 | . | . | . | . | .
Fc1cccc2sc(Nc3nc4cc5c(cc4s3)OCCO5)nc12 | . | 19 | -4 | -5 | 18 | 5
CCOc1ccc(C(=O)COC(=O)c2cccc(-n3cnnn3)c2)cc1 | 74* | 39 | 19 | -3 | 15 | -3
Cc1noc(C)c1NC(=O)N(C)C[C@H]1OCCCC[C@@H](C)Oc2ccc(NC(=O)c3ccccc3)cc2C(=O)N([C@H](C)CO)C[C@H]1C | -3 | . | . | . | . | .
Cc1cn(CCC(=O)Nc2ccc(N3CCOCC3)cc2)c2ccccc12 | ? | 81* | 45 | -5 | 16 | -5
COc1cc(-c2nc(-c3ccccn3)no2)cc(OC)c1OC | 50* | 63 | 3 | -5 | . | -10
Cn1ncc2cc(NC(=S)NC(=O)c3ccccc3)ccc21 | 48* | 58 | -88 | -4 | . | 1

Screening results from PubChem BioAssay.
